Source: the supplement of paper PMC8728848
Shown is part of a subset that was picked to be rich in the strongest signals.

Key:
Assay in all cases: glycan array binding signal (z-score within array); higher = stronger binding
Conditions in all cases: glycan notation: IUPAC condensed, linker removed
[1] = target: Fuc(a1-2)Gal(b1-3)[Fuc(a1-4)]GlcNAc(b1-2)Man(a1-3)[Fuc(a1-2)Gal(b1-3)[Fuc(a1-4)]GlcNAc(b1-2)Man(a1-6)]Man(b1-4)GlcNAc(b1-4)GlcNAc
Method in brief: (§1)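 The Consortium for Functional Glycomics database supplied 3228 glycan arrays, of which those lacking an available protein sequence were dropped. The binding signal, a within-array Z-score, was averaged across arrays of the same protein sequence and across linkers. Negative scores can be read as non-binding.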

[2] = target: Fuc(a1-2)[GalNAc(a1-3)]Gal(b1-4)GlcNAc
Method in brief: as §1

Fuc(a1-3)GlcNAc = target: Fuc(a1-3)GlcNAc
Method in brief: as §1

[3] = target: Fuc(a1-3)[Gal(b1-4)]GlcNAc(b1-2)Man(a1-3)[Fuc(a1-3)[Gal(b1-4)]GlcNAc(b1-2)Man(a1-6)]Man(b1-4)GlcNAc(b1-4)GlcNAc
Method in brief: as §1

[4] = target: Fuc(a1-3)[Gal(b1-4)]GlcNAc(b1-4)Gal(b1-4)[Fuc(a1-3)]GlcNAc
Method in brief: as §1

[5] = target: Gal(a1-3)[Gal(a1-4)]Gal(b1-4)GlcNAc
Method in brief: as §1

Gal(b1-2)Gal = target: Gal(b1-2)Gal
Method in brief: as §1

[6] = target: Gal(b1-3)GlcNAc(b1-3)Gal(b1-4)Glc
Method in brief: as §1

[7] = target: Gal(b1-3)[Fuc(a1-4)]GlcNAc(b1-2)Man(a1-3)[Gal(b1-3)[Fuc(a1-4)]GlcNAc(b1-2)Man(a1-6)]Man(b1-4)GlcNAc(b1-4)[Fuc(a1-6)]GlcNAc
Method in brief: as §1

[8] = target: Gal(b1-3)[Neu5Ac(a2-6)]GalNAc
Method in brief: as §1

[9] = target: Gal(b1-4)GalNAc(b1-3)[Fuc(a1-2)]Gal(b1-4)GlcNAc
Method in brief: as §1

Gal3S(b1-3)GlcNAc = target: Gal3S(b1-3)GlcNAc
Method in brief: as §1

[10] = target: GlcNAc(a1-4)Gal(b1-3)GlcNAc
Method in brief: as §1

[11] = target: GlcNAc(a1-4)Gal(b1-4)GlcNAc(b1-3)Gal(b1-4)GlcNAc(b1-3)Gal(b1-4)GlcNAc
Method in brief: as §1

[12] = target: GlcNAc(a1-4)Gal(b1-4)GlcNAc(b1-3)Gal(b1-4)[Fuc(a1-3)]GlcNAc(b1-3)Gal(b1-4)[Fuc(a1-3)]GlcNAc
Method in brief: as §1

[13] = target: GlcNAc(a1-6)Gal(b1-4)GlcNAc
Method in brief: as §1

[14] = target: GlcNAc(b1-3)[GlcNAc(b1-6)]Gal(b1-4)GlcNAc
Method in brief: as §1

[15] = target: GlcNAc(b1-4)GlcNAc(b1-4)GlcNAc(b1-4)GlcNAc(b1-4)GlcNAc
Method in brief: as §1

[16] = target: Man(a1-2)Man(a1-2)Man(a1-3)Man
Method in brief: as §1

[17] = target: Man(a1-2)Man(a1-3)[Man(a1-2)Man(a1-6)]Man
Method in brief: as §1

[18] = target: Man(a1-2)Man(a1-3)[Man(a1-2)Man(a1-6)]Man(a1-6)[Man(a1-2)Man(a1-2)Man(a1-3)]Man
Method in brief: as §1

[19] = target: Man(a1-2)Man(a1-3)[Man(a1-2)Man(a1-6)]Man(a1-6)[Man(a1-2)Man(a1-2)Man(a1-3)]Man(b1-4)GlcNAc(b1-4)GlcNAc
Method in brief: as §1

[20] = target: Man(a1-3)[Man(a1-6)]Man(a1-6)[Man(a1-2)Man(a1-3)]Man(b1-4)GlcNAc(b1-4)GlcNAc
Method in brief: as §1

[21] = target: Man(a1-3)[Man(a1-6)]Man(a1-6)[Man(a1-3)]Man(b1-4)GlcNAc(b1-4)GlcNAc
Method in brief: as §1

[22] = target: Neu5Ac(a2-3)Gal(b1-4)GlcNAc
Method in brief: as §1

[23] = target: Neu5Ac(a2-3)Gal(b1-4)GlcNAc6S
Method in brief: as §1

[24] = target: Neu5Ac(a2-3)Gal(b1-4)[Fuc(a1-3)]GlcNAc
Method in brief: as §1

[25] = target: Neu5Ac(a2-3)Gal(b1-4)[Fuc(a1-3)]GlcNAc(b1-6)[Gal(b1-3)]GalNAc
Method in brief: as §1

[26] = target: Neu5Ac(a2-3)[GalNAc(b1-4)]Gal(b1-4)GlcNAc
Method in brief: as §1

[27] = target: Neu5Ac(a2-6)Gal(b1-4)GlcNAc(b1-2)Man(a1-3)[GlcNAc(b1-2)Man(b1-4)GlcNAc(b1-2)Man(a1-6)]Man(b1-4)GlcNAc(b1-4)GlcNAc
Method in brief: as §1

[28] = target: Neu5Ac(a2-6)Gal(b1-4)GlcNAc6S
Method in brief: as §1

[29] = target: Neu5Ac(b2-6)Gal(b1-4)GlcNAc
Method in brief: as §1

Neu5Gc(a2-3)Gal(b1-4)Glc = target: Neu5Gc(a2-3)Gal(b1-4)Glc
Method in brief: as §1

[30] = target: Fuc(a1-2)Gal(b1-4)GlcNAc(b1-3)Gal(b1-4)GlcNAc
Method in brief: as §1

[31] = target: Fuc(a1-2)Gal6S(b1-4)Glc6S
Method in brief: as §1

[32] = target: Fuc(a1-2)[GalNAc(a1-3)]Gal(b1-4)GlcNAc(b1-3)Gal(b1-4)GlcNAc(b1-3)Gal(b1-4)GlcNAc
Method in brief: as §1

[33] = target: Fuc(a1-3)[Gal3S(b1-4)]Glc6S
Method in brief: as §1

[34] = target: Fuc(a1-3)[Neu5Ac(a2-3)]Gal(b1-4)GlcNAc(b1-3)GalNAc
Method in brief: as §1

[35] = target: Gal(b1-3)GalNAc(a1-3)[Fuc(a1-2)]Gal(b1-4)Glc
Method in brief: as §1

[36] = target: Gal(b1-3)GalNAc(a1-3)[Fuc(a1-2)]Gal(b1-4)GlcNAc
Method in brief: as §1

[37] = target: Gal(b1-3)GlcNAc(b1-2)Man(a1-3)[Gal(b1-3)GlcNAc(b1-2)Man(a1-6)]Man(b1-4)GlcNAc(b1-4)[Fuc(a1-6)]GlcNAc
Method in brief: as §1

[38] = target: Gal(b1-3)GlcNAc(b1-3)Gal(b1-3)GlcNAc
Method in brief: as §1

[39] = target: Gal(b1-4)GlcNAc(b1-2)Man(a1-3)[Gal(b1-4)GlcNAc(b1-2)Man(a1-6)]Man(b1-4)GlcNAc(b1-4)[Fuc(a1-6)]GlcNAc
Method in brief: as §1

[40] = target: Gal(b1-4)GlcNAc(b1-3)[Gal(b1-4)GlcNAc(b1-6)]Gal(b1-4)GlcNAc
Method in brief: as §1

Glc(a1-6)Glc(a1-6)Glc = target: Glc(a1-6)Glc(a1-6)Glc
Method in brief: as §1

GlcA(b1-6)Gal = target: GlcA(b1-6)Gal
Method in brief: as §1

[41] = target: GlcNAc(b1-2)Man(a1-3)[GlcNAc(b1-2)Man(a1-6)]Man(b1-4)GlcNAc(b1-4)GlcNAc
Method in brief: as §1

[42] = target: GlcNAc(b1-2)Man(a1-3)[GlcNAc(b1-2)Man(a1-6)]Man(b1-4)GlcNAc(b1-4)[Fuc(a1-6)]GlcNAc
Method in brief: as §1

[43] = target: GlcNAc(b1-3)[GlcNAc(b1-4)][GlcNAc(b1-6)]GlcNAc
Method in brief: as §1

[44] = target: GlcNAc(b1-3)[GlcNAc(b1-6)]GalNAc
Method in brief: as §1

[45] = target: GlcNAc(b1-4)GlcNAc(b1-4)GlcNAc
Method in brief: as §1

[46] = target: Neu5Ac(a2-3)Gal(b1-4)GlcNAc(b1-6)[Neu5Ac(a2-3)Gal(b1-3)]GalNAc
Method in brief: as §1

[47] = target: Neu5Ac(a2-3)Gal(b1-4)[Fuc(a1-3)]GlcNAc(b1-3)Gal(b1-4)GlcNAc
Method in brief: as §1

[48] = target: Neu5Ac(a2-3)GalNAc(b1-4)GlcNAc
Method in brief: as §1

[49] = target: Neu5Ac(a2-6)Gal(b1-4)GlcNAc(b1-2)Man(a1-3)[Neu5Ac(a2-6)Gal(b1-4)GlcNAc(b1-2)Man(a1-6)]Man(b1-4)GlcNAc(b1-4)GlcNAc
Method in brief: as §1

[50] = target: Neu5Ac(a2-6)Gal(b1-4)GlcNAc(b1-2)Man(a1-6)[Man(a1-3)]Man(b1-4)GlcNAc(b1-4)GlcNAc
Method in brief: as §1

[51] = target: Neu5Ac(a2-8)Neu5Ac(a2-8)Neu5Ac(a2-3)Gal(b1-4)Glc
Method in brief: as §1

B1: DC-SIGN (Canis lupus), XP_853402 (protein)
chain: AGLCRPCPWKWELFQESCYFFSQTQNTWKESISACQNLRAQLVIINSTEEQKFLKSWNTRNNQRTWIGLSDHHNEGSWKWVDNTPLQLSFWKEGEPNNHGDEDCVELYSDGWNDNRCSTENFWICKKPSSPCPGPGLNDIFEAQKIEWHE
glycan array binding signal (z-score) [1]: 0.148 | glycan array binding signal (z-score) [2]: -0.137 | glycan array binding signal (z-score) (Fuc(a1-3)GlcNAc): 0.009 | glycan array binding signal (z-score) [3]: -0.157 | glycan array binding signal (z-score) [4]: 0.044 | glycan array binding signal (z-score) [5]: -0.15 | glycan array binding signal (z-score) (Gal(b1-2)Gal): -0.033 | glycan array binding signal (z-score) [6]: -0.172 | glycan array binding signal (z-score) [7]: 5.73 | glycan array binding signal (z-score) [8]: -0.216 | glycan array binding signal (z-score) [9]: -0.176 | glycan array binding signal (z-score) (Gal3S(b1-3)GlcNAc): -0.026 | glycan array binding signal (z-score) [10]: 0.018 | glycan array binding signal (z-score) [11]: -0.272 | glycan array binding signal (z-score) [12]: 1.73 | glycan array binding signal (z-score) [13]: -0.105 | glycan array binding signal (z-score) [14]: -0.336 | glycan array binding signal (z-score) [15]: -0.267 | glycan array binding signal (z-score) [16]: 7.92 | glycan array binding signal (z-score) [17]: 3.37 | glycan array binding signal (z-score) [18]: 7.69 | glycan array binding signal (z-score) [19]: 4.83 | glycan array binding signal (z-score) [20]: 11.8 | glycan array binding signal (z-score) [21]: 0.127 | glycan array binding signal (z-score) [22]: -0.217 | glycan array binding signal (z-score) [23]: -0.127 | glycan array binding signal (z-score) [24]: -0.257 | glycan array binding signal (z-score) [25]: -0.407 | glycan array binding signal (z-score) [26]: -0.085 | glycan array binding signal (z-score) [27]: -0.249 | glycan array binding signal (z-score) [28]: -0.341 | glycan array binding signal (z-score) [29]: -0.361 | glycan array binding signal (z-score) (Neu5Gc(a2-3)Gal(b1-4)Glc): -0.065

B2: LcH (Lens culinaris), P02870 (protein)
chain: TETTSFSITKFSPDQQNLIFQGDGYTGKEGLTLTKVSKETGGRALYSTPIHIWDRDTVNVANFVTNGSQVFRESPNGYNVADGFTFFIAPVDTKPQTGGGYLGVFYNGKEYDKTSQTVAVEFDTFYNAAWDPSNKERHIGIDVNSIKSVNTKSWNLQNGVTSYTLNEVVPLKDVVPEWVRIGFSATTGAEFAAQEVHSWSFNSQLGHTSKS
glycan array binding signal (z-score) [1]: -0.091 | glycan array binding signal (z-score) [30]: -0.141 | glycan array binding signal (z-score) [31]: -0.104 | glycan array binding signal (z-score) [32]: -0.108 | glycan array binding signal (z-score) [33]: -0.119 | glycan array binding signal (z-score) [34]: -0.132 | glycan array binding signal (z-score) [35]: -0.147 | glycan array binding signal (z-score) [36]: -0.093 | glycan array binding signal (z-score) [37]: 14.3 | glycan array binding signal (z-score) [38]: -0.142 | glycan array binding signal (z-score) [39]: 9.53 | glycan array binding signal (z-score) [40]: -0.138 | glycan array binding signal (z-score) (Glc(a1-6)Glc(a1-6)Glc): -0.098 | glycan array binding signal (z-score) (GlcA(b1-6)Gal): -0.111 | glycan array binding signal (z-score) [13]: -0.102 | glycan array binding signal (z-score) [41]: 1.2 | glycan array binding signal (z-score) [42]: 6.22 | glycan array binding signal (z-score) [43]: -0.125 | glycan array binding signal (z-score) [44]: -0.082 | glycan array binding signal (z-score) [45]: -0.107 | glycan array binding signal (z-score) [17]: 1.24 | glycan array binding signal (z-score) [18]: 3.73 | glycan array binding signal (z-score) [46]: -0.129 | glycan array binding signal (z-score) [47]: -0.046 | glycan array binding signal (z-score) [48]: -0.118 | glycan array binding signal (z-score) [49]: -0.12 | glycan array binding signal (z-score) [50]: -0.124 | glycan array binding signal (z-score) [51]: -0.138 | glycan array binding signal (z-score) [29]: -0.111
